T cruzi growth-1: T. cruzi proliferation inhibition; T. cruzi beta-gal in NIH3T3, GalScreen luminescence, 90 h; inhibition, % at 8.34 µM; actives 5.9% (n = 77,000);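 active means mean inhibition above about 93%, with at least 55% of replicates each passing it, limit read from the data, passing the limit was not always enough; inconclusive means only one of those two conditions holds; inactive means neither condition holds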
Pf Dd2 inh: inhibitors of Plasmodium falciparum Dd2 growth. activity change, % at 10 µM. P. falciparum Dd2 growth, SYBR Green, 72 h; stronger effect = lower value. actives 2.3% (n = 94,000); in the data active means activity change below about -80%; inconclusive means no clear call, values can overlap the other calls
C diff growth: C. difficile growth inhibition; growth activity, negative = inhibition, % at 16 µg/mL (by protocol); Clostridium difficile clinical isolate growth, OD600, 24 h; stronger effect = lower value; actives 0.25% (n = 86,000); AID 1259249;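 active means mean growth activity at or below -80% and every replicate also at or below -80%; inconclusive means mean at or below -80% but some replicate above -80%; inactive means mean growth activity above -80%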
T cruzi growth-2: inhibitors of T. cruzi proliferation. shares compounds with T cruzi growth-1. T. cruzi beta-gal in NIH3T3, GalScreen luminescence, 90 h. inhibition, % at 8.35 µM. actives 72% (n = 5,600). AID 651739;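 active means mean replicate inhibition above about 95% and at least 55% of replicates individually reaching it, limit read from the data; inconclusive means only one of the two criteria is met; inactive means neither criterion is met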
T cruzi growth-3: inhibitors of T. cruzi proliferation; shares compounds with T cruzi growth-1; T. cruzi beta-gal in NIH3T3, GalScreen luminescence, 90 h; inhibition, % at 2.09 µM; actives 21% (n = 5,600);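 active means mean inhibition above about 95%, with at least 55% of replicates also reaching it, limit read from the data; inconclusive means meets just one of the two conditions; inactive means meets neither condition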
3T3 cytotox: NIH/3T3 (mouse) viability loss; shares compounds with T cruzi growth-1; NIH/3T3 viability, CellTiter-Glo ATP luminescence, 90 h; cytotoxicity (signal decrease), % at 8.35 µM; actives 14% (n = 5,600); AID 651742;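 active means mean signal decrease across replicates above about 35% based on untreated-well scatter, with enough replicates individually passing, limit read from the data; inconclusive means no rule stated though some were filed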
NIH3T3 tox 2: NIH/3T3 (mouse) viability loss | shares compounds with T cruzi growth-1 | NIH/3T3 viability, CellTiter-Glo ATP luminescence, 90 h | inhibition, % at 24.9 µM | actives 56% (n = 5,600) | AID 651744;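 active means mean loss of cell viability signal at or above a set limit, and enough replicates individually reaching it; inconclusive means meets only the mean limit or only the replicate share; inactive means meets neither condition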
A number is an active result; – = inactive; ? = inconclusive; · = not tested or not shown. Compounds with a hit are over-represented: about 6.7% of the library has one in this group of screens.

SMILES | T cruzi growth-1 | Pf Dd2 inh | C diff growth | T cruzi growth-2 | T cruzi growth-3 | 3T3 cytotox | NIH3T3 tox 2
Cc1ccc(S(=O)(=O)N(C)C[C@@H]2OCCCC[C@@H](C)Oc3ccc(NC(=O)C4CCCCC4)cc3C(=O)N([C@@H](C)CO)C[C@H]2C)cc1 | – | – | · | · | · | · | ·
CN1C(=O)c2cc(NC(=O)c3ccccc3F)ccc2OC[C@H]2O[C@@H](CC(=O)NCc3ccc4c(c3)OCO4)CC[C@H]21 | – | – | – | · | · | · | ·
N#C[C@@H]1[C@@H](c2ccc(C3=CCCC3)cc2)[C@@H](CO)N1c1nc(-c2ccccc2)cs1 | 108 | – | – | 96 | – | – | –
Cn1cnc(CCNC(=O)C[C@@H]2CC[C@H]3[C@@H](COC[C@H](O)CN3C(=O)C3CC3)O2)c1 | – | – | – | · | · | · | ·
O=C(c1ccc2c(c1)OCO2)N1CCCCN2[C@H](C1)[C@@H](c1ccc(-c3ccccc3)cc1)[C@@H]2CO | – | – | – | · | · | · | ·
C[C@@H]1CN([C@@H](C)CO)C(=O)c2cccc(NC(=O)c3ccncc3)c2O[C@H]1CN(C)Cc1ccc(-c2ccccc2)cc1 | 105 | – | – | – | – | – | 55
CC(=O)N1CCCCN2[C@H](CO)[C@@H](c3ccc(-c4cccc(C)c4)cc3)[C@@H]2C1 | – | – | – | · | · | · | ·
CCCC(=O)Nc1ccc2c(c1)OC[C@@H](C)N(Cc1ccc(F)cc1)C[C@@H](C)[C@@H](OC)CN(C)C2=O | ? | – | · | · | · | · | ·
CO[C@@H]1CC[C@H]2CCN(C)C(=O)[C@H](C)[C@H](OC)CN(C)C(=O)c3cccc(C#N)c3OC[C@@H]1O2 | – | – | · | · | · | · | ·
Cc1noc(C)c1NC(=O)Nc1ccc2c(c1)C(=O)N([C@H](C)CO)C[C@H](C)[C@@H](CN(C)C(=O)NC1CCCCC1)OCCCC[C@@H](C)O2 | · | – | – | · | · | · | ·
CN(C)C(=O)c1ccc(-c2ccc3c(c2)[C@H]2[C@H](CCN2C(=O)Cc2ccccn2)[C@@H](CO)N3C)cc1 | ? | – | – | 106.1 | – | – | –
C[C@@H]1CCCCO[C@H](CN(C)Cc2ccc(Cl)c(Cl)c2)[C@@H](C)CN([C@@H](C)CO)C(=O)c2cc(NC(=O)Nc3ccc(F)cc3)ccc2O1 | 101 | – | · | – | 112 | – | 33
CCS(=O)(=O)Nc1ccc2c(c1)C(=O)N(C)[C@@H]1CC[C@@H](CC(=O)NCc3ccccc3F)O[C@@H]1CO2 | – | · | – | · | · | · | ·
CO[C@@H]1CN(C)C(=O)c2cc(NC(=O)C3CCOCC3)ccc2OC[C@@H](C)N(CC2CC2)C[C@@H]1C | 98.9 | – | · | – | – | – | –
COc1ccccc1C#Cc1ccc([C@@H]2[C@H]3CN(C(=O)C4CCCC4)CCCCN3[C@H]2CO)cc1 | 95 | – | – | – | 97 | 86 | 104
CC(C)OC(=O)N(C)C[C@@H]1OCc2ccccc2-c2c(n(C)c3ccccc23)C(=O)N([C@H](C)CO)C[C@@H]1C | – | – | · | · | · | · | ·
C[C@@H]1CCCCO[C@H](CN(C)Cc2ccc3c(c2)OCO3)[C@@H](C)CN([C@H](C)CO)C(=O)c2cc(NC(=O)Nc3ccc(C(F)(F)F)cc3)ccc2O1 | ? | – | – | – | 112.6 | – | 101.7
CC(C)NC(=O)N(C)C[C@H]1Oc2c(NS(=O)(=O)c3cccs3)cccc2C(=O)N([C@@H](C)CO)C[C@H]1C | – | – | · | · | · | · | ·
Cc1ccccc1S(=O)(=O)N1C[C@H](O)COC[C@@H]2O[C@H](CC(=O)N3CCN(C)CC3)CC[C@H]21 | – | · | – | · | · | · | ·
C[C@H]1CN([C@@H](C)CO)S(=O)(=O)c2ccc(C#CCC3CCCC3)cc2O[C@H]1CN(C)C | – | – | – | · | · | · | ·
Cc1noc(C)c1S(=O)(=O)Nc1ccc2c(c1)C(=O)N([C@@H](C)CO)C[C@@H](C)[C@@H](CN(C)Cc1ccc(C(=O)Nc3ccccc3N)cc1)O2 | ? | – | · | 100 | – | – | 33
CC(C)C#Cc1ccc([C@H]2[C@@H](CO)N(C(=O)C3CC3)[C@H]2C#N)cc1 | – | – | – | · | · | · | ·
Cc1cccc(-c2ccc([C@H]3[C@H](CO)N4CCCCN(C(=O)NC(C)C)C[C@@H]34)cc2)c1 | 106 | – | – | 107 | – | – | 96
CC(C)NC(=O)Nc1ccc2c(c1)C(=O)N([C@H](C)CO)C[C@H](C)[C@H](CN(C)C(=O)c1ccncc1)OCCCC[C@H](C)O2 | – | – | – | · | · | · | ·
C[C@@H]1CCCCO[C@H](CN(C)CC2CCCCC2)[C@H](C)CN([C@@H](C)CO)C(=O)c2cc(NC(=O)Nc3ccc(F)cc3)ccc2O1 | 120 | – | – | 97 | 114 | 54 | 103
SMILES | T cruzi growth-1 | Pf Dd2 inh | C diff growth | T cruzi growth-2 | T cruzi growth-3 | 3T3 cytotox | NIH3T3 tox 2
O=C(c1ccc2c(c1)OCO2)N1CCCCN2[C@H](CO)[C@@H](c3ccc(-c4ccccc4)cc3)[C@@H]2C1 | 115.0 | – | – | 99.2 | – | 52.3 | 88.2
COc1ccc(NC(=O)Nc2ccc3c(c2)C(=O)N([C@H](C)CO)C[C@H](C)[C@@H](CN(C)S(=O)(=O)c2c(C)noc2C)OCCCC[C@H](C)O3)cc1 | – | – | – | · | · | · | ·
Cc1ccccc1-c1ccc([C@H]2[C@@H](CO)N3CCCCN(S(=O)(=O)c4ccc(F)cc4)C[C@H]23)cc1 | 109 | – | – | 98 | ? | – | 105
COCC#Cc1ccc([C@@H]2[C@H](CO)N3CCCCN(S(=O)(=O)c4ccc(OC)cc4)C[C@@H]23)cc1 | – | – | – | · | · | · | ·
C[C@@H]1CN([C@H](C)CO)C(=O)c2cc(C#CCc3ccccc3)cnc2O[C@H]1CN(C)Cc1cccc(F)c1 | – | – | · | · | · | · | ·
CCCC#Cc1ccc2c(c1)O[C@@H](CN(C)S(=O)(=O)c1cccc(F)c1)[C@H](C)CN([C@H](C)CO)S2(=O)=O | 123 | – | – | 106 | – | 51 | 96
COc1cccc(S(=O)(=O)Nc2ccc3c(c2)[C@H]2C[C@@H](CC(=O)N[C@@H](C)c4ccccc4)O[C@@H](CO)[C@H]2O3)c1 | · | – | – | · | · | · | ·
COc1cccc(-c2ccc3c(c2)O[C@@H](CN(C)C(=O)C2CCOCC2)[C@@H](C)CN([C@@H](C)CO)S3(=O)=O)c1 | · | – | – | · | · | · | ·
C[C@@H]1CN([C@@H](C)CO)C(=O)c2cc(C#CC3CC3)cnc2O[C@H]1CN(C)Cc1ccccn1 | – | – | – | · | · | · | ·
Cc1cccc(-c2ccc(C3[C@@H]4CN(C(=O)C5CCCCC5)C[C@H]3N4)cc2)c1 (stereo partly drawn) | · | – | – | · | · | · | ·
CC(C)NC(=O)Nc1cccc2c1O[C@H](CN(C)C(=O)Nc1ccccc1)[C@@H](C)CN([C@@H](C)CO)C2=O | – | – | – | · | · | · | ·
COc1ccc(-c2ccc([C@@H]3[C@@H](CO)N(C(=O)c4cccnc4)[C@H]3C#N)cc2)cc1 | 96.2 | – | – | – | – | – | –
CN(C)C(=O)c1ccc(-c2ccc3c(c2)[C@H]2[C@H](CCN2C(=O)C2CCC2)[C@H](CO)N3C)cc1 | – | – | – | · | · | · | ·
